Screening data deposited in PubChem BioAssay by several laboratories.
NTR1 agonist: agonists of human NTR1, primary screen, imaging, U2OS cells, beta-arrestin-GFP, high content; Neurotensin receptor type 1 (Homo sapiens), P30989; NTR1-U2OS beta-arrestin-GFP spot imaging, agonist mode; AID 493036, 2011; 0.17% of 330,000 active; activation, % at 20 µM;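 active = activation at or above 40% of the spot to cytoplasm intensity ratio, with at least 20 cells analyzed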;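 note: 0% = DMSO without peptide and 100% = 100 nM NTR1 peptide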
Target sequence (P30989 whole entry, looked up): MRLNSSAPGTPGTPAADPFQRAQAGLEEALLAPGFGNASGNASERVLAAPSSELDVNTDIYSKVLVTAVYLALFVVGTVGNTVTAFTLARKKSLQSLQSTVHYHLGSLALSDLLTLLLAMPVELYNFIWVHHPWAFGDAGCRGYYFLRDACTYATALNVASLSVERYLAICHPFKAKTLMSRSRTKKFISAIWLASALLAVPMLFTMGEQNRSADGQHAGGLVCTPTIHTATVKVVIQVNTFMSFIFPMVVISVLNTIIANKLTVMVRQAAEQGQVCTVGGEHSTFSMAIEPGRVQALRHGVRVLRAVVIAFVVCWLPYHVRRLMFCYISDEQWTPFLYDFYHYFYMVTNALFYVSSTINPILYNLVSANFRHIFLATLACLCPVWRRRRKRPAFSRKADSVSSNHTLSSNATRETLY
SUMO HTRF inh: inhibitors of in vitro SUMOylation cascade, primary screen, biochemical, HTRF, uHTS; inhibition, % at 35 µM; AID 2006, 2009; HTRF SUMOylation assay, SAE1/SAE2 + UBC9; SUMO-conjugating enzyme UBC9 (Homo sapiens), P63279; 0.36% of 290,000 active; in the data active = inhibition above about 50%, passing the limit was not always enough
Target sequence (P63279 whole entry, looked up): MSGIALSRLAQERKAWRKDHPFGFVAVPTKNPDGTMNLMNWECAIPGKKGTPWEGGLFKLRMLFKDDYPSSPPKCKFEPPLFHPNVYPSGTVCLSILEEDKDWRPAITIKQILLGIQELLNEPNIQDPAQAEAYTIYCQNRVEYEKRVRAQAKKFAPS
ALR inh: inhibitors of human ALR sulfhydryl oxidase, primary screen, biochemical, H2O2 detection, HRP-luminol luminescence, single point; purified ALR, DTT oxidation; FAD-linked sulfhydryl oxidase ALR (Homo sapiens), P55789; 3.8% of 290,000 active; AID 485317, 2010; inhibition, % (concentration not given with the values);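 active = mean replicate inhibition above about 79%, with every replicate also reaching it, limit read from the data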
Cardio protect: cardioprotection against H2O2-induced cell death, primary screen, uHTS, H9c2 cells, ATPLite luminescence; H9c2 cardiomyocytes, H2O2 injury protection, 2 h; protection from H2O2 cell death, % at 20 µM; 0.63% of 360,000 active; AID 588492, 2011;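 active = compounds giving at least 50% protection of heart cells from peroxide-induced death in the single-dose screen, raw or plate-pattern-corrected value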;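 note: 0% = DMSO wells with peroxide and 100% = DMSO wells without peroxide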
* marks the source's active call; other numbers are inactive results; x = no result given. This is a sample that favours compounds with a hit; in the whole collection about 3.9% have one here.

SMILES | NTR1 agonist | SUMO HTRF inh | ALR inh | Cardio protect
Cn1c(SCc2ccc([N+](=O)[O-])cc2)nc2c(c1=O)SCC2 | 8 | 2 | 99* | -21
O=C(O)C1Cc2ccccc2CN1S(=O)(=O)c1ccccc1 (stereo not given) | 0 | 10 | -2 | 0
COc1ccccc1-c1cc(NC=O)c2ncc(-c3cccc(C(=O)N(C)C)c3)n2c1 | x | x | x | 8
N#CCC(=O)Nc1ccc(C(=O)OCC(=O)NC(=O)Cc2ccccc2)cc1 | 0 | x | 99* | 3
Cc1ccc(NC(=O)CC2NCCNC2=O)cc1 (stereo not given) | 0 | 0 | -6 | 12
Cc1ccc(C)c(N2CCN(C(=O)C3CCCN(c4ncnc5c4nc4n5CCCCC4)C3)CC2)c1 (stereo not given) | 20 | -13 | 0 | 26
COc1ccc(N2C(=O)/C(=C/N(C)C)NC2=S)cc1 | 0 | -33 | 70 | 0
CCCC(=O)Nc1cc(C)c2c(=O)oc3ccccc3c2n1 | 15 | 0 | -1 | 104*
Cc1c(O)c(CN2CCCC2)cc2c1oc(=O)c1ccccc12 | 0 | -1 | 85* | 38
Cc1c(Cl)cccc1-n1c(-c2cccnc2)n[nH]c1=S | 0 | 12 | 80* | -8
CCOC(=O)c1sc(=S)n(C)c1C | 0 | 3 | -8 | 2
CC(=O)Nc1nc(C)c(-c2csc(Nc3cccc(C(C)=O)c3)n2)s1 | 16 | 0 | -17 | 66*
COc1ccc(NC(=O)CSc2nc3sc4c(c3c(=O)n2-c2ccc(OC)cc2)CCN(C)C4)cc1 | 2 | 4 | 98* | 0
CCCSc1cc(NCCOC(C)=O)c([N+](=O)[O-])c2nonc12 | 2 | 27 | -16 | 4
O=C(O)CSc1nc(-c2ccccc2)c(-c2ccccc2)[nH]1 | 0 | 10 | x | -4
COCc1cc(C)nc(OCC(=O)N/N=C/c2ccc(OC)c(O)c2)c1C#N | -1 | 10 | 99* | -1
C/C(=N\NC(=S)Nc1c(C)cccc1C)c1ccc(O)cc1 | 3 | 25 | 87* | 0
CSc1ncc(Cl)c(C(=O)Nc2cccc(C)c2)n1 | 1 | -10 | 2 | -3
O=C1CSC(c2cccnc2)N1c1cccc(Cl)c1 (stereo not given) | 0 | -7 | 99* | 5
COc1ccccc1-n1c(SCC(=O)Nc2cccc3ccccc23)nc(O)cc1=O | 1 | 13 | 98* | 6
Cc1occc1C(=O)N1CCCC(Nc2ccc(C(C)C)cc2)C1 (stereo not given) | 1 | 1 | 99* | -3
CNC(=O)C1CCN(S(=O)(=O)c2c(C)noc2/C=C/c2ccccc2F)CC1 | -4 | 9 | x | 4
CCCCOc1ccc(-c2c(C(=O)Nc3ccccc3)c(C)[nH]c(=S)c2C#N)cc1 | 3 | 10 | 12 | 4
Cc1ccc(SCC(=O)OCC(=O)NCCc2ccccc2)cc1 | -2 | x | x | 0
O=C(CSc1nnc(CNC(=O)c2cccs2)o1)Nc1cccc(C(F)(F)F)c1 | -2 | -3 | -1 | -7
SMILES | NTR1 agonist | SUMO HTRF inh | ALR inh | Cardio protect
Cc1nc(-c2ccc3c(c2)OCCCO3)cs1 | 0 | 14 | 0 | -5
CS(=O)(=O)N(Cc1ccc(C(=O)NCCSc2ccccn2)cc1)c1ccccc1 | 6 | 6 | 1 | 62*
O=C1Nc2ccccc2C(=O)C1(Cl)Cc1ccccc1 (stereo not given) | 0 | 25 | 3 | 52*
COc1ccc(Nc2n[nH]c(N)c2C(N)=O)cc1 | 0 | -6 | 99* | -4
Cc1ccc(C)n1NC(=O)c1ccccc1[N+](=O)[O-] | 1 | 17 | 9 | -4
O=C1CCCC2=C1C(c1ccc(O)c(O)c1)c1c(ccc3ncccc13)N2 (stereo not given) | 0 | 10 | 100* | 1
CCN1C(=NCc2cccc(Cl)c2)N[C@@H](c2cccc(F)c2)C(C(=O)OC)=C1C | 3 | -11 | 4 | -6
CCn1c(O)c(N=Nc2ccc3ccccc3n2)c2ccccc21 | 6 | 16 | -3 | 7
CC[n+]1c(/C=C(\C)SC)sc2ccccc21 | 0 | 1 | 13 | -14
O=C(NCC(=O)N(Cc1cccs1)C(C(=O)NC1CCCC1)c1ccco1)c1cccs1 (stereo not given) | 3 | -2 | -6 | 59*
O=C(NC1CCCC1)c1ccc2c(c1)N(Cc1ccc(F)cc1)CCS2 | 1 | 6 | 39 | 0
O=C(Nc1cc(Br)c(O)c(Br)c1)c1cccc(NC(=O)c2ccco2)c1 | -1 | -5 | 98* | -3
COc1ccc(OC)c(C2NC(=O)c3sc(=S)n(-c4ccccc4)c3N2)c1 (stereo not given) | 8 | 34 | 19 | -4
COc1ccc(NC(=O)CSc2nc3[nH]ncc3c(=O)n2-c2ccccc2OC)cc1OC | 3 | 7 | -16 | 17
CCC1(C)OC(=O)N2CCc3c(C)[nH]c4c(C)ccc(c34)C21C (stereo not given) | -1 | -6 | 98* | -1
S=c1[nH]nc(CSCc2ccccc2Cl)n1-c1ccccc1 | -2 | -3 | 94* | -3
COc1cc(/C=C2\SC(=Nc3ccccc3OC)NC2=O)ccc1O | 0 | -13 | 99* | 8
CCn1c(CN2CCN(c3ccc(Cl)cc3)CC2)nc2ccccc21 | 17 | -2 | 96* | -3
CC(=O)C1=C(C)NC(SCc2cccc3ccccc23)=C(C#N)C1c1ccco1 (stereo not given) | 2 | 15 | 99* | -2
Cc1ccc2c(c1)c1c(n2C)-c2[nH]ncc2CC1 | 2 | -52 | 94* | -7
COc1ccc(C2CC(c3cccs3)n3nc(N)nc3N2)cc1 (stereo not given) | 2 | 7 | x | 62*
COc1ccccc1NC(=O)CSc1nc2nccnc2c(=O)n1Cc1cccs1 | 0 | 24 | 96* | 44
CCOC(=O)c1nc(N2CCN(C(=O)OCC)CC2)c2c3c(sc2n1)CCCC3 | 4 | 33 | -25 | 62*
Cc1ccc(OC(=S)Nc2ccc(O)cc2)cc1 | -1 | 19 | 99* | -15
CCN(C(=O)CSc1ccc2c(c1)OCCO2)C1CCS(=O)(=O)C1 (stereo not given) | -1 | 4 | 92* | 3
SMILES | NTR1 agonist | SUMO HTRF inh | ALR inh | Cardio protect
COCCn1nnnc1C(c1cc(OC)ccc1OC)N1CCc2ccccc2C1 (stereo not given) | 0 | -6 | 8 | 6
CS(=O)(=O)N1N=C(c2cccs2)CC1c1ccccc1 (stereo not given) | 0 | 4 | -10 | -4
COc1cc2[nH]c(=O)n3nc(-c4ccccc4)nc3c2cc1OC | 2 | 28 | 20 | 95*
COc1ccc(-c2nnc(N3CCC(C)CC3)c3ccccc23)cc1 | 10 | -11 | -1 | -13
O=C(CSc1nc(=O)n(CCCN2CCOCC2)c2c1CCCC2)Nc1cccc(Cl)c1 | 0 | x | 99* | 5
O=C(Nc1ccc(Nc2ccccc2)cc1)N1CCOCC1 | 2 | -2 | 99* | -8
COC(=O)c1ccc(CSc2nc3sc(C(=O)O)c(C)c3c(=O)[nH]2)cc1 | -2 | 15 | -73 | x
CN(C)c1ccc(C(=S)N2CCNCC2)cc1 | -1 | -15 | 99* | 5
CCOc1c(O)ccc(/C=C2\SC(=S)NC2=O)c1[N+](=O)[O-] | 0 | 50* | 99* | -6
